# Values joined by “and” are separate entries in the source; they are usually repeats but may differ in a detail not shown here. Equal entries are not always repeated. The panel holds about 83,000 compounds, 20% with a hit somewhere; the sample as a whole holds those more often.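 For each line, cells grew in 96-well plates with the test compound present at a single concentration for 48 hours.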 Active and inactive are the calls of the source. The calls were made as follows: active = growth percent below 10; inactive = the rest.
# Tests used:
# UACC-62 melanoma = test: NCI-60 one-dose screen, 48 h (100 = growth as untreated, 0 = no growth, -100 = all killed); conditions: 10 µM unless noted
# TK-10 renal = test: as above; conditions: 10 µM unless noted
SMILES,growth (UACC-62 melanoma),growth (TK-10 renal)
COc1ccc(/C=c2\[nH]c3nc(=O)c(N4CCOCC4)c(N)n3c2=O)cc1,67.5% [100 µM] (inactive) and 26% [100 µM] (inactive),72% [100 µM] (inactive) and 6.01% [100 µM] (active)
C/C=C1\NC(=O)[C@H]2CSSCCC=C[C@H](CC(=O)N[C@H](C(C)C)C(=O)N2)OC(=O)[C@H](C(C)C)NC1=O,-83.2% [0.1 µM] (active) and -98.1% [0.1 µM] (active),-93% [0.1 µM] (active) and -98.3% [0.1 µM] (active)
N#CC1(C#N)C2CCCCC23OC(=N)C1(C#N)C(c1ccco1)O3 (stereo not given),-50.9% [100 µM] (active),-40.6% [100 µM] (active)
C=C1C(=O)O[C@@H]2C[C@@]3(C)CC(=O)C=C(C)[C@@H]3C[C@H]12,-95.6% [100 µM] (active) and -86.6% [100 µM] (active),-87.6% [100 µM] (active) and -78.7% [100 µM] (active)
C=CC(COC(=O)C(C)(C)OC(C)=O)c1ccc(OC(=O)C(C)C)c(OC)c1 (stereo not given),-92.2% [100 µM] (active) and -93.9% [100 µM] (active),-92.8% [100 µM] (active) and -93% [100 µM] (active)
CC/C(Cl)=N\OC(=O)Nc1ccc(OC)cc1,-92.2% [100 µM] (active) and -94.2% [100 µM] (active),-100% [100 µM] (active)
CCC/C(Cl)=N/OC(=O)Nc1cccc(F)c1,-86.8% [100 µM] (active) and -100% [100 µM] (active),-100% [100 µM] (active)
OCc1ccccc1OC1OC(CO)C(O)C(O)C1O (stereo not given),85.4% [100 µM] (inactive) and 95.9% [100 µM] (inactive),97.4% [100 µM] (inactive) and 97.5% [100 µM] (inactive)
Cc1ccc2c(/C=C/c3ccc(N(C)C)cc3)ccc(C(C)C)cc1-2,68.4% [100 µM] (inactive) and 58.1% [100 µM] (inactive),104% [100 µM] (inactive) and -33% [100 µM] (active)
COC(=O)c1cc(C#N)[nH]c1-c1ccsc1,67.3% [100 µM] (inactive) and 25.1% [100 µM] (inactive),93.8% [100 µM] (inactive) and 19.4% [100 µM] (inactive)
N#CC1(C#N)C2CCCCC23OC(=N)C1(C#N)C(c1ccccc1)O3 (stereo not given),-40.1% [100 µM] (active),-29% [100 µM] (active)
CC(=O)C1=C(C)N2C(=NC3=C(CCc4ccccc43)C2c2cccc(Br)c2)S1 (stereo not given),52.3% [100 µM] (inactive) and 8.59% [100 µM] (active),112% [100 µM] (inactive) and 48.5% [100 µM] (inactive)
NC(Cc1ccc(S(=O)(=O)O)cc1)C(=O)NC(Cc1ccc(S(=O)(=O)O)cc1)C(=O)NC(Cc1ccc(S(=O)(=O)O)cc1)C(=O)NC(Cc1ccc(S(=O)(=O)O)cc1)C(=O)O (stereo not given),86.3% [100 µM] (inactive) and 93.4% [100 µM] (inactive),102% [100 µM] (inactive) and 111% [100 µM] (inactive)
CC(=O)C1=C(C)N2C(=NC3=C(CCc4ccccc43)C2c2ccc(Cl)cc2)S1 (stereo not given),48.8% [100 µM] (inactive) and 14.3% [100 µM] (inactive),72.8% [100 µM] (inactive) and 35.4% [100 µM] (inactive)
COC(=O)C(=O)C(C(=O)C(=O)Nc1nc2ccc(C)cc2s1)c1nc2ccc([N+](=O)[O-])cc2[nH]c1=O (stereo not given),61.1% [100 µM] (inactive) and 52.2% [100 µM] (inactive),115% [100 µM] (inactive) and 75.4% [100 µM] (inactive)
COc1ccc(/C=C2/NC(=S)N=C2Cl)cc1,82.8% [100 µM] (inactive) and 23.4% [100 µM] (inactive),92.7% [100 µM] (inactive) and -42.1% [100 µM] (active)
CC(C)=CC(O)C/C(C)=C/CC/C(C)=C/CCC1(C)C(CCCO)/C(=C(/C)C=O)CCC1(C)O (stereo not given),-21.5% [100 µM] (active) and 2.9% [100 µM] (active),49.7% [100 µM] (inactive) and 9.22% [100 µM] (active)
CCCCCCCCCC(=O)CC(=O)c1c(O)cc(O)cc1O,-97.6% [75 µM] (active) and -88.4% [75 µM] (active),-1.86% [75 µM] (active) and 10% [75 µM] (inactive)

SMILES,growth (UACC-62 melanoma),growth (TK-10 renal)
O=C1CC(c2ccccc2)NCCCCN2CC(CN1)C(C(O)c1ccccc1)C2=O (stereo not given),72.5% [100 µM] (inactive) and 81.1% [100 µM] (inactive),97.8% [100 µM] (inactive) and 88.7% [100 µM] (inactive)
COc1c(OC)c(OC)c2c(c1OC)c(=O)c1ccccc1n2C,38.1% [100 µM] (inactive) and -44.4% [100 µM] (active),87.4% [100 µM] (inactive) and 35% [100 µM] (inactive)
C=C1C2CCC3C4(C)CCCC(C)(C(=O)O)C4CCC3(C2)C1OC(=O)/C(C)=C/C (stereo not given),-47.9% [100 µM] (active) and 42.1% [100 µM] (inactive),27.3% [100 µM] (inactive) and 79.6% [100 µM] (inactive)
O=C(O)CCCC(=O)Nn1c(Cc2ccc(Cl)cc2)n[nH]c1=O,70.6% [100 µM] (inactive) and 92.1% [100 µM] (inactive),85.5% [100 µM] (inactive) and 95% [100 µM] (inactive)
CC1OC23CCCCC2C(C#N)(C#N)C1(C#N)C(=N)O3 (stereo not given),-14.6% [100 µM] (active),36.7% [100 µM] (inactive)
Cc1ccc(NC(=O)/C(=N\NC(N)=O)c2c(O)c3ccccc3[nH]c2=O)cc1,87% [100 µM] (inactive) and 83% [100 µM] (inactive),123% [100 µM] (inactive) and 118% [100 µM] (inactive)
CCC(c1ccc(N(C)C)cc1)C1NC(=S)NC1=O (stereo not given),20.7% [100 µM] (inactive) and 17.1% [100 µM] (inactive),47.6% [100 µM] (inactive) and 37.5% [100 µM] (inactive)
COC(=O)C1CCC(=O)N1CN(C(C)=O)c1cccc(O)c1 (stereo not given),74.6% [100 µM] (inactive) and 102% [100 µM] (inactive),77.3% [100 µM] (inactive) and 106% [100 µM] (inactive)
O=C1NC(N/N=C\c2ccccc2)=N/C1=C/c1ccc(Cl)cc1,-9.96% [100 µM] (active) and 107% [100 µM] (inactive),-70.8% [100 µM] (active) and 57.9% [100 µM] (inactive)
C=CCNC1=C2C[C@@H](C)C[C@@H](OC)[C@@H](OC(=O)CCCN)[C@H](C)/C=C(\C)[C@@H](OC(N)=O)[C@H](OC)/C=C\C=C(/C)C(=O)NC(=CC1=O)C2=O,-57.7% [100 µM] (active) and -64.4% [100 µM] (active),-57.4% [100 µM] (active) and -99.4% [100 µM] (active)
C[C@@H]1C[C@](O)([C@@H](C)Cl)C(=O)O[C@@H]2CCN3CC=C(COC(=O)[C@]1(C)O)[C@H]23,77.3% [100 µM] (inactive) and 83.1% [100 µM] (inactive),66.6% [100 µM] (inactive) and 88% [100 µM] (inactive)
CCCCCCCCOC(=O)C12Oc3ccc(-c4ccc5c(c4O)C(O)=C4C(=O)CC(C)C(O)C4(C(=O)OCCCCCCCC)O5)c(O)c3C(O)=C1C(=O)CC(C)C2O (stereo not given),-66.7% [100 µM] (active) and -97.2% [100 µM] (active),-21.8% [100 µM] (active) and -100% [100 µM] (active)
Clc1c(Cl)c(Cl)c2nn(C3CCCO3)nc2c1Cl (stereo not given),-16.1% [100 µM] (active) and -100% [100 µM] (active),24.5% [100 µM] (inactive) and -76.8% [100 µM] (active)
Cc1ccc(OC2CC(n3cnc4ncnc(Cl)c43)OC2Oc2ccc(C)cc2)cc1 (stereo not given),11.7% [100 µM] (inactive) and -100% [100 µM] (active),85% [100 µM] (inactive) and -100% [100 µM] (active)
CN(C)c1ccc(/C=N/n2c(-c3ccccc3)nc3ccccc3c2=O)cc1,47.5% [100 µM] (inactive) and 13.6% [100 µM] (inactive),101% [100 µM] (inactive) and 30.4% [100 µM] (inactive)
CNC(=S)/C(=N\Nc1nc[nH]c1C(N)=O)C(N)=S,-8.08% [100 µM] (active) and 0.0251% [100 µM] (active),5.27% [100 µM] (active) and 4.34% [100 µM] (active)
CCOC(=O)C(=O)C(CCC(=O)c1ccc2ccccc2c1O)C(=O)OCC (stereo not given),85.4% [100 µM] (inactive) and 81.5% [100 µM] (inactive),125% [100 µM] (inactive) and 106% [100 µM] (inactive)

# — PubChem BioAssay (NCI)
